Common to all, as to assay: DAPPL (digital affinity profiling via proximity ligation, sequencing); 10 mM Tris-HCl pH 7.5, 50 mM NaCl, 1 mM DTT, 4% glycerol, room temperature, 30 min; GST-TFs on glutathione beads, 16-mer random dsDNA library, 0.1% formaldehyde crosslink after washing; high values mean tight binding
Holding throughout (details): protein: recombinant; tags: N-terminal GST; dsDNA, one strand shown

The target of experiment [1] is T1, FLI1 (Homo sapiens, UniProt Q01543 1-452).
T1 sequence: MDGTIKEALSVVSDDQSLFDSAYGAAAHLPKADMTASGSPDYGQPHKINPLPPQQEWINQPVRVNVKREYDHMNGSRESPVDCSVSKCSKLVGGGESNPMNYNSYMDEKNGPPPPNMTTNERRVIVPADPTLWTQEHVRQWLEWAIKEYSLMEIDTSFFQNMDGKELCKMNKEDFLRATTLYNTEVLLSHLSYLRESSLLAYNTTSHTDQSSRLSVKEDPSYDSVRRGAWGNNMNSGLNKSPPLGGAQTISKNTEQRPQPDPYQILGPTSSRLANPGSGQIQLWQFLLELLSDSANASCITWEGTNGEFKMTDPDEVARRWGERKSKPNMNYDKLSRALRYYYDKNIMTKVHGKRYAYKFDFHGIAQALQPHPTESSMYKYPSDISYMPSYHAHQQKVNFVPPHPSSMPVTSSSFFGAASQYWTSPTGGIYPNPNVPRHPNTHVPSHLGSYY
The procedure, abridged:
(§1)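 Beads coated with glutathione captured GST-fused human transcription factors that had been expressed in yeast, and the factors were then given DNA barcodes and pooled with a tag-only sample. The pools were incubated with 200 nmole of a random double-stranded 16-mer DNA library in Tris/NaCl/DTT/glycerol buffer for 30 min at room temperature, washed, crosslinked with 0.1% formaldehyde and proximity-ligated with BsaI/T4 ligase at 37 °C for 1 h. PCR amplification and Illumina NextSeq500 sequencing came last. Binding signal is each hexamer's read frequency for a factor divided by its frequency for the tag-only sample.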

Experiment [2] concerns the target T2, ELK1 (Homo sapiens, UniProt P19419 1-428).
T2 sequence: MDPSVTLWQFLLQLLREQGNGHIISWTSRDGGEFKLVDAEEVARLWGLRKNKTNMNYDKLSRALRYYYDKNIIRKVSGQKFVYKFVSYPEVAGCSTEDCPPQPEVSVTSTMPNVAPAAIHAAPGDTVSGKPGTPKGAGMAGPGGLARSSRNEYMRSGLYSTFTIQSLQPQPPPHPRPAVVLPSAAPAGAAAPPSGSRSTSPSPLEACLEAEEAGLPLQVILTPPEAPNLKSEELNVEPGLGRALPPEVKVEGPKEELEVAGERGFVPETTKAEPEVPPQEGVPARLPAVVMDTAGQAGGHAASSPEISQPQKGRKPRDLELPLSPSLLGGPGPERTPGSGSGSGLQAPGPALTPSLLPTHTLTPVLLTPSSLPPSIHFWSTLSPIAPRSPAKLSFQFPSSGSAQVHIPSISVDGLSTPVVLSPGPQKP
In a few lines:
as §1

Experiment [3] deals with T3, ERG (Homo sapiens, UniProt P11308 1-479).
T3 sequence: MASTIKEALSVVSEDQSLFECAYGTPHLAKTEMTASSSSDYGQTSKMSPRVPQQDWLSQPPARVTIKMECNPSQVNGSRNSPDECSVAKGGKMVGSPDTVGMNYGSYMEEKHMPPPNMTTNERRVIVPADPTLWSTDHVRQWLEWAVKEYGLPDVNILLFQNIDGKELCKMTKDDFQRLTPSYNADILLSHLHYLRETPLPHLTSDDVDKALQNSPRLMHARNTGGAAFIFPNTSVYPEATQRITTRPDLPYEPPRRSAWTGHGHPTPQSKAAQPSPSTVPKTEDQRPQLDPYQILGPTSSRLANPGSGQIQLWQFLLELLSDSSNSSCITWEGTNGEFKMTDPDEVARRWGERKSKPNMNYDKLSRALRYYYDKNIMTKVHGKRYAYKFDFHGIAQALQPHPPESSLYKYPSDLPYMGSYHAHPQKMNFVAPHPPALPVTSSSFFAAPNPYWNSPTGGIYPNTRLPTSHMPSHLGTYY
In a few lines: as §1

The target in experiment [4] is ELF1 (Homo sapiens, UniProt P32519 1-619). The procedure, abridged: as §1
Experiment [5] deals with T4, EHF (Homo sapiens, UniProt Q9NZC4 1-300).
T4 sequence: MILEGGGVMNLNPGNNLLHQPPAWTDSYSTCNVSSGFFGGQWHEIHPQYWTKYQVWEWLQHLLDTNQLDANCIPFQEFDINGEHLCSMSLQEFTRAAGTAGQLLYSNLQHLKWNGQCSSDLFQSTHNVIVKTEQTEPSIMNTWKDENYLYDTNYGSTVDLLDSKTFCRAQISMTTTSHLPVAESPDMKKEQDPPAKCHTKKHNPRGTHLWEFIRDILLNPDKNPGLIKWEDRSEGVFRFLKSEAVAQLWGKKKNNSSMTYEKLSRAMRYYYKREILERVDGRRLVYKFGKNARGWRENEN
In a few lines: as §1

In experiment [6] the target is SPI1 (Homo sapiens, UniProt P17947 1-270). In a few lines: as §1
Experiment [7] deals with SPIB (Homo sapiens, UniProt Q01892 1-262). In a few lines:
as §1

The target in experiment [8] is T5, ELK3 (Homo sapiens, UniProt P41970 1-407).
T5 sequence: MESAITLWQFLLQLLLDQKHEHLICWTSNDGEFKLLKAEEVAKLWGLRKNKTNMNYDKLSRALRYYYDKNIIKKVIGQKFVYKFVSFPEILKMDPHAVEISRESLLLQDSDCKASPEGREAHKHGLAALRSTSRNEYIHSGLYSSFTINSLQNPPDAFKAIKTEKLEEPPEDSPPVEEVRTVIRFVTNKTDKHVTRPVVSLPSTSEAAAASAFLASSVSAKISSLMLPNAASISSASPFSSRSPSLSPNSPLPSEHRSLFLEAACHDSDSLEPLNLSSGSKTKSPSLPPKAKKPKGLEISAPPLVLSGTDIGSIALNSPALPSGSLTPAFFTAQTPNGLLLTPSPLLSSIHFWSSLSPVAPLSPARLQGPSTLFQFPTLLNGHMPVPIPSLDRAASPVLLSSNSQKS
In a few lines:
as §1

The target in experiment [9] is T6, FEV (Homo sapiens, UniProt Q99581 1-238).
T6 sequence: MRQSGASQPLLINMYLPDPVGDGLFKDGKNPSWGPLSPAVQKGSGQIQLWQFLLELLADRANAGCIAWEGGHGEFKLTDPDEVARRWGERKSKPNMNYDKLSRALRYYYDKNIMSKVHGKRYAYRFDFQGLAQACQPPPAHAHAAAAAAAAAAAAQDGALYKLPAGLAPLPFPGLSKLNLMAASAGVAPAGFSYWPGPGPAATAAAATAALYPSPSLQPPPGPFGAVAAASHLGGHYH
The procedure, abridged:
as §1

In experiment [10] the target is ETV5 (Homo sapiens, UniProt P41161 1-510). In a few lines: as §1
Experiment [11] deals with T7, SPIC (Homo sapiens, UniProt Q8N5J4 1-248).
T7 sequence: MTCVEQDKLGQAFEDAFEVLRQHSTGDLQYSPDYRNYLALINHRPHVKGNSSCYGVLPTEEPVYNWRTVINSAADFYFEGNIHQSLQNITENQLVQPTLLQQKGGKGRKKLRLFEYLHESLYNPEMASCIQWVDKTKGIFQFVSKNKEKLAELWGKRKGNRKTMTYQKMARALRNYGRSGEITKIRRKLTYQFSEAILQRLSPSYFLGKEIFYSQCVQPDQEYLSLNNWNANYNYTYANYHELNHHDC
The procedure, abridged:
as §1

Experiment [12] deals with ELF4 (Homo sapiens, UniProt Q99607 1-663). The procedure, abridged: as §1
For experiment [13], the target named is T8, ELK4 (Homo sapiens, UniProt P28324-2 1-405).
T8 sequence: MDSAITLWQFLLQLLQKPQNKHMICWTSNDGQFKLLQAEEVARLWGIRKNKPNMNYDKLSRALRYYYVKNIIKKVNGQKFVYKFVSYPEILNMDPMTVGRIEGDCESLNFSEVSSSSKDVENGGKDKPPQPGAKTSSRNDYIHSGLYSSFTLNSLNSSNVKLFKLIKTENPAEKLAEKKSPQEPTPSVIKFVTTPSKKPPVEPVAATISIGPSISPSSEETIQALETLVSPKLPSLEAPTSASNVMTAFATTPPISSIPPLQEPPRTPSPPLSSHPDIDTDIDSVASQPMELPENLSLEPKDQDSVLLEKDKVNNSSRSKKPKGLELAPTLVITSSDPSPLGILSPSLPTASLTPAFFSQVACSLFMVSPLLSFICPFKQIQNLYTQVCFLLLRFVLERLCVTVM
The procedure, abridged:
as §1

For experiment [14], the target named is T9, ETV2 (Homo sapiens, UniProt O00321 1-342).
T9 sequence: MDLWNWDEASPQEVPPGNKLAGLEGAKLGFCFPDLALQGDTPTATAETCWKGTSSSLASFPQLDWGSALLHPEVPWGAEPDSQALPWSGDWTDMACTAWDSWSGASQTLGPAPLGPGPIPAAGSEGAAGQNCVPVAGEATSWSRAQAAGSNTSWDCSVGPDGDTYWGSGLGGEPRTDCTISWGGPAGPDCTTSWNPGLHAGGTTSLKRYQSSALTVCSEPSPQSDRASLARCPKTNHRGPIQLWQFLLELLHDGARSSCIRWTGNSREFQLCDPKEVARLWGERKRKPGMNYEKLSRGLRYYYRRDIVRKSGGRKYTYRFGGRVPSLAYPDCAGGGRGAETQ
The procedure, abridged: as §1

The target in experiment [15] is T10, ELF3 (Homo sapiens, UniProt P78545 1-371).
T10 sequence: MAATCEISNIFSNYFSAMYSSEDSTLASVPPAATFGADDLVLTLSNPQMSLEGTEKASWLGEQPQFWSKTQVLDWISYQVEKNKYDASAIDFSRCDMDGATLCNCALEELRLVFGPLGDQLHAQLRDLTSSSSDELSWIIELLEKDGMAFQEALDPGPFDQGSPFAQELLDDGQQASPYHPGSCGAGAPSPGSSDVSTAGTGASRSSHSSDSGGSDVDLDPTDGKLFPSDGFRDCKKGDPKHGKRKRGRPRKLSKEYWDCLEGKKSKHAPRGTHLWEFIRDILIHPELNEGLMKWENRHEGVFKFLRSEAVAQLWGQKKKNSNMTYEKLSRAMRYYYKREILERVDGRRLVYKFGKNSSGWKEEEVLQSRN
In a few lines:
as §1

The target in experiment [16] is ETV1 (Homo sapiens, UniProt P50549 1-477). The procedure, abridged: as §1
For experiment [17], the target named is T11, GABPA (Homo sapiens, UniProt Q06546 1-454).
T11 sequence: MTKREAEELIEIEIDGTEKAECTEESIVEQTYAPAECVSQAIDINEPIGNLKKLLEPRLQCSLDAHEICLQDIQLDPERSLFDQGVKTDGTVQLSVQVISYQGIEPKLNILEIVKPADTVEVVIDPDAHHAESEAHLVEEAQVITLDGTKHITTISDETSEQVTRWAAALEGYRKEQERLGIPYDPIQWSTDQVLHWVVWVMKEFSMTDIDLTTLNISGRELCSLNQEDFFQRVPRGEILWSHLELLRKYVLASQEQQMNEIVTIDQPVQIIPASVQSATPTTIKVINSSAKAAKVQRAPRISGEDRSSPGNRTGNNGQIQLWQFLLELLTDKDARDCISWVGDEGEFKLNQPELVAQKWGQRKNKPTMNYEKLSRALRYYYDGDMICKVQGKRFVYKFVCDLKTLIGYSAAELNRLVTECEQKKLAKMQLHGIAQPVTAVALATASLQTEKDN
The procedure, abridged: as §1

Chain of ETV5 (P41161 whole entry): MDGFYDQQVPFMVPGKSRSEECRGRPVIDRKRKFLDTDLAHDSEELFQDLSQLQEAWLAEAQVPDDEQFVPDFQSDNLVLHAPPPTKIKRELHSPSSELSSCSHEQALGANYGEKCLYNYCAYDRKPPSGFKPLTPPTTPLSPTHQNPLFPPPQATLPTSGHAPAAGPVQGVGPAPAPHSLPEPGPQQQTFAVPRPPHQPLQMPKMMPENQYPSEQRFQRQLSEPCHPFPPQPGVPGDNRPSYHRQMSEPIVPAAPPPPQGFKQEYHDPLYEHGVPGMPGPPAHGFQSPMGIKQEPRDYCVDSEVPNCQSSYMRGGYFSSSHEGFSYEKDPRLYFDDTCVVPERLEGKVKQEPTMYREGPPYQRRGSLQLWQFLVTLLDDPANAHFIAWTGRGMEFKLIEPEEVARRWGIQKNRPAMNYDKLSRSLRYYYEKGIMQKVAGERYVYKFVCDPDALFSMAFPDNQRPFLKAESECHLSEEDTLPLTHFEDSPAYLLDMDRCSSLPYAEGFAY
Chain of ELF4 (Q99607 whole entry): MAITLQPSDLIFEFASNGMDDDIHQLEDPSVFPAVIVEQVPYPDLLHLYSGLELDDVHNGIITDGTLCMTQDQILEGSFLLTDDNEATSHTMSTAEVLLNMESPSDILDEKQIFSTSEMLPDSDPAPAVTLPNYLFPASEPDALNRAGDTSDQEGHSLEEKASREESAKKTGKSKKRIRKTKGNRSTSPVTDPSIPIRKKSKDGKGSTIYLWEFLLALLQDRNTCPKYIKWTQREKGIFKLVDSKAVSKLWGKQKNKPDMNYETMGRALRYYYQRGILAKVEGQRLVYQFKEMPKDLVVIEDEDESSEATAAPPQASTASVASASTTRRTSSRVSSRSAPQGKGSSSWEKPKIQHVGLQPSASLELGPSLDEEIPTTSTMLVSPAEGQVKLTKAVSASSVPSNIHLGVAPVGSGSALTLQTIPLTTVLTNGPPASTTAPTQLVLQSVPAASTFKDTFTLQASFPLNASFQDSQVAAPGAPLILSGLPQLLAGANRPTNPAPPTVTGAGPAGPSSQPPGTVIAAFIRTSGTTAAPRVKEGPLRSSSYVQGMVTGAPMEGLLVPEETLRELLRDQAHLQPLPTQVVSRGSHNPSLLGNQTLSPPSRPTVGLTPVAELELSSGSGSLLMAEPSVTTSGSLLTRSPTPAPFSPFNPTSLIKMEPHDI
Chain of SPIB (Q01892 whole entry): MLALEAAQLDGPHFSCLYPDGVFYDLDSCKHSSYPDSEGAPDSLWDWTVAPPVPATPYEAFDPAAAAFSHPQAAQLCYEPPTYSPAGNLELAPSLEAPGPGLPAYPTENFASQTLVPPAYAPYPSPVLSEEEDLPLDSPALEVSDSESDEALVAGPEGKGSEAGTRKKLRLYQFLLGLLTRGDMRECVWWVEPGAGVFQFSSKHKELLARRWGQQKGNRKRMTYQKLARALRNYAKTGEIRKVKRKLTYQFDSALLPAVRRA
Chain of ELF1 (P32519 whole entry): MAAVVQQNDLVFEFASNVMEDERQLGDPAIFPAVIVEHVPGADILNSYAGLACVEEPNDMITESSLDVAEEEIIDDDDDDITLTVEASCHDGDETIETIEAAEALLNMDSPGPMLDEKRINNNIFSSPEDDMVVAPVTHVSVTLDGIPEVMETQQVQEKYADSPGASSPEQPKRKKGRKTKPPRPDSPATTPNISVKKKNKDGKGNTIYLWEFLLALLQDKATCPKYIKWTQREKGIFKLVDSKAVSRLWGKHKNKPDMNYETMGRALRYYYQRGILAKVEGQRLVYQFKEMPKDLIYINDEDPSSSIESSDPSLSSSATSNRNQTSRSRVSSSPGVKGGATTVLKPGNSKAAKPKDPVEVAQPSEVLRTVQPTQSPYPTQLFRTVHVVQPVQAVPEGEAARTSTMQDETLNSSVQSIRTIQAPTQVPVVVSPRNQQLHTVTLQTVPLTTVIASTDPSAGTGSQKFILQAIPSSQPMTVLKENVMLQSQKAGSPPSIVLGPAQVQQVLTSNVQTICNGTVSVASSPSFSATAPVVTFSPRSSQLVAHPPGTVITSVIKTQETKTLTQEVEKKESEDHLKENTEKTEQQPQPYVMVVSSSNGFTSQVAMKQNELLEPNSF
Chain of ETV1 (P50549 whole entry): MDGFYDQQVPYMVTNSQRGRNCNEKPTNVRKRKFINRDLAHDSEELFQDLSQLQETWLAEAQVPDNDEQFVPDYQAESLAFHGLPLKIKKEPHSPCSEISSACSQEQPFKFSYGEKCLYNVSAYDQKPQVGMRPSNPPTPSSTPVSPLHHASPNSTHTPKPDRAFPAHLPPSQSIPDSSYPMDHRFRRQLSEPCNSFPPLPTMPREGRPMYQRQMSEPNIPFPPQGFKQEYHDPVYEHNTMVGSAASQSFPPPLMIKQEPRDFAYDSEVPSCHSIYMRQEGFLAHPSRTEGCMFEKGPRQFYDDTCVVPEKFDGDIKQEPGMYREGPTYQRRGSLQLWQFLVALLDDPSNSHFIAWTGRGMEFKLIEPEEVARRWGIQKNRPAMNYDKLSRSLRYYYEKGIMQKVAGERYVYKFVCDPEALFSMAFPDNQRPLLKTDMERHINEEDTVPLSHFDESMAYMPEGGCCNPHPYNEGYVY

For the sequence CCGGTC, the binding signal in experiment [1] was 1.17 fold enrichment (6-mer frequency, TF over GST control); in [2], 1.18 fold enrichment (6-mer frequency, TF over GST control); in experiment [3], 1.3 fold enrichment (6-mer frequency, TF over GST control); in [4] it was 1.14 fold enrichment (6-mer frequency, TF over GST control); in [5], 1.1 fold enrichment (6-mer frequency, TF over GST control); in experiment [6] it was 1.01 fold enrichment (6-mer frequency, TF over GST control). Also, the binding signal is 1.08 fold enrichment (6-mer frequency, TF over GST control) in experiment [7]; 1.18 fold enrichment (6-mer frequency, TF over GST control) in experiment [8]; 1.62 fold enrichment (6-mer frequency, TF over GST control) in [9]; 1.22 fold enrichment (6-mer frequency, TF over GST control) in experiment [10]; 1.01 fold enrichment (6-mer frequency, TF over GST control) in experiment [11]; 1.08 fold enrichment (6-mer frequency, TF over GST control) in experiment [12]. For the same sequence, the binding signal in experiment [13] is 1.18 fold enrichment (6-mer frequency, TF over GST control); in [14], 1.08 fold enrichment (6-mer frequency, TF over GST control); in experiment [15], 1.14 fold enrichment (6-mer frequency, TF over GST control); in experiment [16] it was 1.17 fold enrichment (6-mer frequency, TF over GST control).

As for CCCTGT, the binding signal in experiment [1] is 1.18 fold enrichment (6-mer frequency, TF over GST control); in experiment [2] it was 1.02 fold enrichment (6-mer frequency, TF over GST control); in experiment [17], 1.2 fold enrichment (6-mer frequency, TF over GST control); in experiment [3] it was 1.21 fold enrichment (6-mer frequency, TF over GST control); in experiment [4], 1.17 fold enrichment (6-mer frequency, TF over GST control); in [5] it was 1.09 fold enrichment (6-mer frequency, TF over GST control). Further, the binding signal in experiment [6] is 1.07 fold enrichment (6-mer frequency, TF over GST control); in experiment [7], 1.12 fold enrichment (6-mer frequency, TF over GST control); in experiment [9], 1.04 fold enrichment (6-mer frequency, TF over GST control); in experiment [10], 1.11 fold enrichment (6-mer frequency, TF over GST control); in [11], 1.2 fold enrichment (6-mer frequency, TF over GST control); in experiment [12], 1.11 fold enrichment (6-mer frequency, TF over GST control). Besides, the binding signal was 1.25 fold enrichment (6-mer frequency, TF over GST control) in experiment [13]; 1.03 fold enrichment (6-mer frequency, TF over GST control) in [14]; 1.08 fold enrichment (6-mer frequency, TF over GST control) in experiment [15]; 1.06 fold enrichment (6-mer frequency, TF over GST control) in experiment [16].

The values are drawn from publication PMC7862700, “An all-to-all approach to the identification of sequence-specific readers for epigenetic DNA modifications on cytosine”.
